Results from the supplement of paper PMC10515830.
Where a name gives a salt, the structure may show the parent alone.

How the values were obtained:
Conditions in all cases: 10 µM; exposure time 6 h
[1] = test system: Danio rerio larvae (5 dpf); assay: difference in excitability vs DMSO (percentage points); higher = more excitable than DMSO
Method in brief: (§1)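 Library compounds were tested at 10 µM final in 100 µL egg water on wild-type 5 dpf zebrafish larvae in 96-well plates for 6 h, with 48 larvae per compound. After 3 h, plates at 28.5 ℃ were imaged every 6 s during a 3-h run of moving lines and 100 ms, 400Hz tones. Behaviours were quantified by Z-LaP Tracker and reported as the compound mean less the vehicle control mean, in percentage points.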

[2] = test system: Danio rerio larvae (5 dpf); assay: difference in startle response vs DMSO (percentage points); higher = stronger startle than DMSO
Method in brief: as §1

[3] = test system: Danio rerio larvae (5 dpf); assay: difference in activity during first hour vs DMSO (percentage points); higher = more activity than DMSO
Method in brief: as §1

[4] = test system: Danio rerio larvae (5 dpf); assay: difference in habituation to acoustic stimuli vs DMSO (percentage points); higher = more habituation than DMSO
Method in brief: as §1

[5] = test system: Danio rerio larvae (5 dpf); assay: difference in combined optomotor response to red, green and blue moving lines vs DMSO (percentage points); higher = stronger optomotor response than DMSO
Method in brief: as §1

Row | Structure (SMILES) | difference in excitability [1] | difference in startle response [2] | difference in activity during first hour [3] | difference in habituation to acoustic stimuli [4] | difference [5]
1 | c1cnc2cc3c(cc2n1)[C@@H]1CNC[C@H]3C1 [Varenicline (tartrate)] | 0.228 | 1.55 | 3.08 | 5.66 | -2.67
2 | O=c1[nH]c(=O)n([C@H]2C[C@H](O)[C@@H](CO)O2)cc1C(F)(F)F [Trifluorothymidine] | -0.163 | -3.06 | 5.45 | -4.69 | 1.93
3 | O=C1CN(/N=C/c2ccc([N+](=O)[O-])o2)C(=O)N1 [Nitrofurantoin] | 9.88 | -2.07 | 8.16 | 4.03 | 8.98
4 | CC1OC2(CS1)CN1CCC2CC1 (stereo not given) [Cevimeline (hydrochloride)] | -6.36 | -3.25 | 16.4 | -3.9 | -1.46
5 | C=C1/C(=C\C=C2/CCC[C@]3(C)[C@@H]([C@H](C)/C=C/[C@@H](O)C4CC4)CC[C@@H]23)C[C@@H](O)C[C@@H]1O [Calcipotriol (hydrate)] | 15.4 | -5.26 | 0.435 | -0.975 | 5.42
6 | CCCCCCCCCC(=O)N[C@@H](Cc1c[nH]c2ccccc12)C(=O)N[C@H](CC(N)=O)C(=O)N[C@@H](CC(=O)O)C(=O)N[C@@H]1C(=O)NCC(=O)N[C@@H](CCCN)C(=O)N[C@@H](CC(=O)O)C(=O)N[C@H](C)C(=O)N[C@@H](CC(=O)O)C(=O)NCC(=O)N[C@H](CO)C(=O)N[C@@H]([C@H](C)CC(=O)O)C(=O)N[C@@H](CC(=O)c2ccccc2N)C(=O)O[C@@H]1C [Daptomycin] | 12 | 1.46 | 7.99 | -6.5 | 6.83
7 | CC1=C(CC(=O)O)c2cc(F)ccc2/C1=C\c1ccc([S+](C)[O-])cc1 (stereo not given) [Sulindac] | 6.96 | 0.529 | 10.8 | 0.634 | -2.61
8 | CN(C)CC(c1ccc(O)cc1)C1(O)CCCCC1 (racemic) [(±)-O-Desmethyl Venlafaxine] | 18.2 | -5.6 | -19.3 | -8.93 | -5.4
9 | O=C(c1ccc(F)c(F)c1Nc1ccc(I)cc1F)N1CC(O)([C@@H]2CCCCN2)C1 [Cobimetinib] | 22.7 | -2.69 | 0.0371 | 0.214 | 2.37
10 | Cn1c(=O)c2[nH]cnc2n(C)c1=O [Oxtriphylline] | -4.32 | 6.97 | -0.101 | 1.02 | -3.12
11 | CCCCCOc1ccc(-c2ccc(-c3ccc(C(=O)N[C@H]4C[C@@H](O)[C@@H](O)NC(=O)[C@@H]5[C@@H](O)[C@@H](C)CN5C(=O)[C@H]([C@@H](C)O)NC(=O)[C@H]([C@H](O)[C@@H](O)c5ccc(O)cc5)NC(=O)[C@@H]5C[C@@H](O)CN5C(=O)[C@H]([C@@H](C)O)NC4=O)cc3)cc2)cc1 [Anidulafungin] | 9.87 | -9.61 | -17.6 | -10.4 | -18.1
12 | Cc1[nH]cnc1CN1CCc2c(c3ccccc3n2C)C1=O [Alosetron (hydrochloride)] | -3.91 | 3.08 | 8.78 | 3.46 | 8.63
13 | CC[C@]1(O)C[C@@H]2CN(CCc3c([nH]c4ccccc34)[C@@](C(=O)OC)(c3cc4c(cc3OC)N(C)[C@H]3[C@@](O)(C(=O)OC)[C@H](OC(C)=O)[C@]5(CC)C=CCN6CC[C@]43[C@@H]65)C2)C1 [Vinblastine (sulfate)] | 11.1 | -3.06 | -6.36 | -2.13 | -3.97
14 | CC(COc1ccccc1)N(CCCl)Cc1ccccc1 (stereo not given) [Phenoxybenzamine (hydrochloride)] | 4.28 | 2.85 | 18.5 | -1.54 | 2.87
15 | Cc1c(C(=O)Nc2ccc(N3C[C@@H](C)O[C@@H](C)C3)nc2)cccc1-c1ccc(OC(F)(F)F)cc1 [LDE225 (phosphate)] | 13 | -4.4 | -2.84 | -4.9 | 3.16
16 | COc1nc(N)nc2c1ncn2[C@@H]1O[C@H](CO)[C@@H](O)[C@@H]1O [Nelarabine] | 19.6 | 1.82 | -4.45 | -0.162 | 2.02
17 | COc1cc([C@@H]2c3cc4c(cc3[C@@H](O[C@@H]3O[C@@H]5CO[C@@H](c6cccs6)O[C@H]5[C@H](O)[C@H]3O)[C@H]3COC(=O)[C@H]23)OCO4)cc(OC)c1O [Teniposide] | -5.17 | -1.26 | -12 | 3.62 | -8.33
18 | CCN[C@H]1C[C@H](C)S(=O)(=O)c2sc(S(N)(=O)=O)cc21 [Dorzolamide (hydrochloride)] | -4.82 | -3.95 | 4.07 | 2.29 | 3.26
19 | C[C@@H]1C[C@H]2[C@@H]3CCC4=CC(=O)C=C[C@]4(C)[C@@]3(F)[C@@H](O)C[C@]2(C)[C@H]1C(=O)CO [Desoximetasone] | 2.03 | 4.16 | -4.98 | 2.48 | 0.705
20 | COc1ccccc1OCCNCC(O)COc1cccc2[nH]c3ccccc3c12 (stereo not given) [Carvedilol] | 21.2 | 2.07 | -3.13 | 0.913 | 3.65
21 | N#Cc1ccc(C(c2ccc(C#N)cc2)n2cncn2)cc1 [Letrozole] | 4.92 | -5.86 | -6.93 | -3.28 | 0.376
22 | OCCN1CCN(CCCN2c3ccccc3Sc3ccc(Cl)cc32)CC1 [Perphenazine] | 18.9 | -4.36 | 24 | -10.2 | 2.99
23 | CNCCCC12CCC(c3ccccc31)c1ccccc12 [Maprotiline (hydrochloride)] | -2.87 | 5.37 | -7.95 | 0.965 | 2.3
24 | C[C@H]1C[C@H]2[C@@H]3CCC4=CC(=O)C=C[C@]4(C)[C@@]3(F)[C@@H](O)C[C@]2(C)[C@@]1(O)C(=O)CO [Betamethasone] | 19.9 | 8.22 | -16.1 | 3.7 | 5.5
25 | Nc1cc(-c2ccncc2)c[nH]c1=O [Amrinone] | -0.366 | 5.87 | -4.08 | 9.44 | 0.366
26 | CC/C=C\C/C=C\C/C=C\C/C=C\C/C=C\CCCC(=O)OCC [Eicosapentaenoic Acid ethyl ester] | 11.7 | 2.48 | -7.19 | 3.98 | 7.27
27 | O=C(O)COCCN1CCN([C@H](c2ccccc2)c2ccc(Cl)cc2)CC1 [(R)-Cetirizine (hydrochloride)] | 5.78 | -3.02 | -1.26 | 6.23 | 5.37
28 | COc1ccc(C[C@@H](C)NC[C@H](O)c2ccc(O)c(NC=O)c2)cc1 [Arformoterol (tartrate)] | 10.3 | -8.57 | 39 | -7.89 | -2.14
